# Measurements reported in PubChem BioAssay (Tox21).
# Unmarked numbers belong to inactive results. Calls of active or inactive are those of the source. Calls come from the whole dose curve; as a rule, active = well fitted cell-killing curve with a large enough effect in the repeat runs; inconclusive = weak or mixed curves, or effect the other way; inactive = flat fitted curve, though single readings scatter.
# Assay: qHTS assay to identify small molecule HDAC inhibitors - cell viability counter screen (AID 1259365); note: nearly all actives have a fitted effect of over 50% in size
# Conditions: HCT-116 viability, CellTiter-Glo ATP luminescence, 2 h; series mostly up to 92.4 µM
# Description: U.S. Tox21 Program National Center for Advancing Translational Sciences [NCATS] NIH Chemical Genomics Center [NCGC] U.S. Environmental Protection Agency [EPA] National Institutes of Environmental Health Sciences [NIEHS] National Toxicology Program [NTP] U.S. Food and Drug Administration [FDA] Tox21 Assay Overview: Histone deacetylases (HDACs) are a group of epigenetic enzymes that regulate gene expression by histone deacetylation. HDACs are capable of introducing epigenetic modifications and such aberrations contribute to the onset and progression of several human diseases, thus making HDACs a popular therapeutic target. For identifying endogenous class I/II HDAC inhibitors a homogenous, luminogenic HDAC I/II cell based assay was used to measure the relative activity of class I and II HDACs from cells. Wild type HCT-116 cells were used to screen Tox21 compound libraries for identifying class I/II HDAC inhibitors.
# Tox21 Assay Protocol Summary: HCT-116 cells were dispensed at 1,500 per well in 5uL of culture medium into white solid bottom 1536-well plates (Greiner Bio-One, Monroe, NC) using a Multidrop Combi (Thermo Scientific, Waltham, MA) dispenser. The assay plates were incubated at 37 C and 5% CO2 for an overnight, and then 23nL of compounds dissolved in DMSO and positive control were transferred using a Pintool station (Wako, San Diego, CA). The assay plates were incubated at 37C and 5% CO2 for 2hr. After compound treatment, 4uL of CellTiter-Glo reagent (Promega Corporation, Madison, WI) was added to each well of the assay plates using Flying Reagent Dispenser (FRD, Aurora Discovery, San Diego, CA) and incubated the assay plates at room temperature for 30min. The luminescence signal was quantified using a ViewLux plate reader (Perkin Elmer, Shelton, CT).
# % is set by controls: 0 for no effect and ±100 for the full control effect.
Compound,outcome,"activity change, negative = cytotoxicity"
FC(F)(F)/C(=N\OCC1OCCO1)c1ccc(Cl)cc1,inactive,–
CCCCCCCCC(=O)OCC,inactive,–
CNC(=O)NC,inactive,–
NS(=O)(=O)c1cc2c(cc1Cl)NC(C(Cl)Cl)NS2(=O)=O (stereo not given),inactive,–
C[C@H]1O[C@H](O[C@H]2[C@H](O)[C@@H](O)[C@@H](O[C@H]3[C@H](O)[C@@H](O)[C@H](O)O[C@@H]3CO)O[C@@H]2CO)[C@H](O)[C@@H](O)[C@@H]1N[C@H]1C=C(CO)[C@@H](O)[C@H](O)[C@H]1O,inactive,–
C1=C\CC/C=C\CC/1,inactive,–
C[CH2][Ge]([Cl])([CH2]C)[CH2]C,inactive,–
CCCCCCCC/C=C\CCCCCCCC(=O)OC[C@@H](O)[C@H]1OC[C@H](O)[C@H]1O,inactive,–
C/C=C(\C)C(=O)OCC/C=C\CC,inactive,–
O=C1OC(=O)c2cc(Oc3ccc4c(c3)C(=O)OC4=O)ccc21,inactive,–
N#CCCOCCOCCC#N,inactive,–
CCC(C)N (stereo not given),inactive,–
C=CC(C)(O)CC/C=C(\C)CC (stereo not given),inactive,–
CCCCCCCCOC(C)=O,inactive,–
O=C(COCCOCCOCC(=O)Nc1c(I)cc(I)c(C(=O)O)c1I)Nc1c(I)cc(I)c(C(=O)O)c1I,inactive,–
CCCCC/C=C/CC(=O)OC,inactive,–
CC(=O)OCCCc1ccccc1,inactive,–
O=C1c2ccccc2-c2ccccc21,inactive,–
NCCc1ccn[nH]1,inactive,–
CC(C)C(=O)Nc1cccc(C(F)(F)F)c1,inactive,–

Compound,outcome,"activity change, negative = cytotoxicity"
CN(C1CCCCC1)S(=O)(=O)c1ccccc1N,inactive,–
COc1cc2c(Nc3ccc(Br)cc3F)ncnc2cc1OCC1CCN(C)CC1,inactive,–
O=C(/C=C/c1ccccc1)NCCO,inactive,–
CC(=O)OC(C)(C)Cc1ccccc1,inactive,–
CC(=O)OCC(=O)[C@@]1(O)[C@H](OC(C)=O)C[C@H]2[C@@H]3CCC4=CC(=O)C=C[C@]4(C)[C@@]3(F)[C@@H](O)C[C@@]21C,inactive,–
COc1cc(C=O)ccc1OC(=O)C(C)C,inactive,–
CC1=NN(c2ccc(S(=O)(=O)O)cc2)C(=O)C1N=Nc1ccccc1 (stereo not given),inactive,–
CCCO,inactive,–
CC(C)COC(=O)/C=C/c1ccccc1,inactive,–
CCN(CC)C(=O)C1CN2CCc3cc(OC)c(OC)cc3C2CC1OC(C)=O (stereo not given),inactive,–
CCOC(=O)CC#N,inactive,–
CC(C)c1ccccc1O,inactive,–
CCOC(=O)C(=O)c1csc(NC=O)n1,inactive,–
Cc1nc2ccccc2c(=O)o1,inactive,–
CNC(=O)C(c1ccccc1)c1ccccc1,inactive,–
CN(C)CCCNCCC#N,inactive,–
COc1ccc(/C=N/NC(=O)c2ccncc2)cc1OC,inactive,–
O=c1[nH]c(=O)c2[nH]c(=O)[nH]c2[nH]1,–,0.314% [at 8.39 µM]
Nc1nc(=O)n([C@@H]2O[C@H](CO)[C@@H](O)[C@@H]2F)cc1I,inactive,–
Cc1ccccc1C(=O)N1CC/C(=N\OS(=O)(=O)O)c2ccc(Cl)cc21,inactive,–
